In the library only some 19% were active in any assay of this set; here they are far more common.
TDP1 cell CPT: qHTS for Inhibitors of human tyrosyl-DNA phosphodiesterase 1 (TDP1): qHTS in cells in presence of CPT | chicken DT40 Tdp1-/-;hTDP1 cells + 20 nM CPT, ATP luminescence, 48 h | Potency, µM (highest dose often 46.2 µM), without a hit: top-dose activity change, negative = growth inhibition, hits mostly inhibitors | hit rate 12% among 420,000; further: potency means the concentration at half of the fitted maximal effect; on the % scale 0 is the no-effect control and ±100 the full control effect; nearly all actives have a fitted effect of over 55% in size
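Cell growth measured by CellTiter-Glo luminescence after a minimum 48 h, 37 C compound exposure with 20 nM CPT in Tdp1-knockout DT40 cells stably expressing hTDP1, seeded 400/well; qHTS titration format.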
IL-1B inflam inh: qHTS for Inhibitors of Inflammasome Signaling: IL-1-beta AlphaLISA Primary Screen. hit rate 4.7% among 360,000. THP-1 LPS/ATP IL-1B secretion, AlphaLISA, 16 h; active compounds read low. AID 743279, 2014. activity change, % at 57.5 µM; in the data active means activity change below about -50%; inconclusive means mostly about -30% to -49%; further: on the % scale 0 is the no-effect control and ±100 the full control effect
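THP-1 cells pretreated 1 hr with compounds (up to 57.5 uM final), then stimulated with LPS (250 ng/mL final) plus ATP (1.25 mM final); secreted IL-1B measured by AlphaLISA after 16 hr, decreased signal indicating inhibition.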
MCF10A rereplic: A quantitative high throughput screen for small molecules that induce DNA re-replication in MCF 10a normal breast cells; MCF 10A DNA re-replication, Hoechst nuclear intensity, 48 h; hit rate 2.9% among 350,000; Potency, µM (highest dose often 46.1 µM), inactives show at the top dose activity, positive = re-replication, hits mostly activators; further: potency means the concentration at half of the fitted maximal effect; % of control where 0% means no effect; nearly all actives have a fitted effect of over 50% in size
TDP1 cell noCPT: qHTS for Inhibitors of human tyrosyl-DNA phosphodiesterase 1 (TDP1): qHTS in cells in absence of CPT; DT40 Tdp1-/- hTDP1 cells, no CPT, ATP luminescence, 48 h; Potency, µM (highest dose often 46.2 µM), without a hit: at the highest dose activity change, negative = growth inhibition, hits mostly inhibitors; hit rate 15% among 420,000; further: potency means the concentration at half of the fitted maximal effect; on the % scale 0 is the no-effect control and ±100 the full control effect; nearly all actives have a fitted effect of over 55% in size
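Seeded 400 DT40-hTDP1 cells/well (vehicle DMSO, no 20 nM CPT); pinned compounds; ≥48 hr at 37 °C; CellTiter-Glo luminescence as viability measure.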
SW480 rereplic: A quantitative high throughput screen for small molecules that induce DNA re-replication in SW480 colon adenocarcinoma cells. SW480 DNA re-replication, Hoechst DNA content imaging, 48 h. Potency, µM (doses to about 46.1 µM), without a hit: at the highest dose re-replication activation, hits mostly activators. hit rate 1.8% among 340,000; further: potency means the concentration at half of the fitted maximal effect; % of control where 0% means no effect; nearly all actives have a fitted effect of over 55% in size
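Compounds, transferred as 23 nL by pin tool, were incubated with cells for 48 hr; DNA content per nucleus was then quantified by Hoechst staining and fluorescence plate imaging.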
Chronic BCR inh: qHTS Assay to Find Inhibitors of Chronic Active B-Cell Receptor Signaling. hit rate 0.05% among 340,000. Potency, µM (titrated, usually from 46.1 µM), for inactives: top-dose activity change, negative = inhibition, actives largely listed as inhibitors. ABC-DLBCL IkBa-CBG/CBR reporter, luminescence ratio, 4 h; active means well fitted inhibition curve with a large enough effect in the signal ratio, with a control signal flat, not every such curve was filed as active; inconclusive means small, poorly fitted or top-dose-only effect, or effect the other way, or a change in a side signal; the % refers to the signal ratio;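 further: potency means the concentration at half of the fitted maximal effect; plate controls were basal doxycycline-induced cells for no effect and cells given 10 µM MG132 for full effect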
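Concentration-response series (up to 46 uM) were applied to TMD8 dual-reporter cells for 4 h at 37C with doxycycline. Green/red ratio, after filter-overlap correction, defined %Activity; red signal alone was normalised to basal cells and zero luminescence.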
* marks the source's active call; other numbers are inactive results; ? = inconclusive; . = not tested or not shown; ! = repeats disagree. Unless noted, the call rests on the fitted dose curve; in most records, active means well fitted curve in the direction sought with a large enough effect; inconclusive means small, poorly fitted or top-dose-only effect, or another doubt; inactive means no such curve, though single readings can be large; an effect the other way counts as inactive or inconclusive.

SMILES | TDP1 cell CPT | IL-1B inflam inh | MCF10A rereplic | TDP1 cell noCPT | SW480 rereplic | Chronic BCR inh
C/C(=N\Nc1ccccc1)c1c(O)n(Cc2ccccc2)c(=O)[nH]c1=O | 14.6µM* | -3.7 | 13.8% | ? | 0.3% | 16.5%
CCCCCCCSc1cc(OC)c(CCN(C)C)cc1OC | ? | -99.5* | ? | ? | ? | ?
CCS(=O)(=O)NCc1nnc2n1-c1ccc(Cl)cc1C(c1ccccc1)=NC2 | -2.4% | 15.0 | -0.5% | -7.2% | -7.7% | -6.8%
COP(=S)(OC)SCn1nnc2ccccc2c1=O | ? | -92.7* | -3.2% | 23.1µM* | -5.3% | .
c1ccc2c(CCNC3CCCCC3)c[nH]c2c1 | ? | -26.4 | -12.1% | ? | 20.6µM* | 0.4%
CC1CN(c2ccc([N+](=O)[O-])c(N3CCCCC3)c2)CCN1 (configuration not stated) | -10.4% | -5.2 | 16.0% | -28.0% | -15.3% | ?
Cc1nc2cc(C(F)(F)F)ccc2n1C1CCN(Cc2nnnn2Cc2cccs2)CC1 | 16.4µM* | ? | 2.8% | 16.4µM* | -2.6% | -18.1%
COc1ccc(-n2c(-c3ccco3)nc3ccccc3c2=O)cc1 | ? | 0.0 | 4.6% | 23.1µM* | -1.8% | -1.6%
C[C@H]1CC[C@@H]2[C@@H](C)[C@H]3[C@H](C[C@H]4[C@@H]5CC=C6C[C@@H](O[C@@H]7O[C@H](CO)[C@H](O)[C@H](O[C@@H]8O[C@H](CO)[C@@H](O)[C@H](O)[C@H]8O)[C@H]7O[C@@H]7O[C@@H](C)[C@H](O)[C@@H](O)[C@H]7O)CC[C@]6(C)[C@H]5CC[C@]34C)N2C1 | 14.6µM* | -98.5* | 2.6% | ? | ? | ?
Cn1c(O)c(/C=N/NC(=O)c2ccncc2)c(=O)n(C)c1=S | ? | 0.0 | 9.2µM* | -22.5% | 8.2µM* | ?
CN1C[C@@H]2C[C@@H](c3cccn3-c3ccccn3)N3CCC[C@@]23C1=O | 4.0% | 19.0 | -23.3% | -6.8% | 7.2% | -6.4%
CC(C)(O)C(=O)Nc1ccc([N+](=O)[O-])c(C(F)(F)F)c1 | ? | 23.4 | 8.1% | 14.6µM* | -0.9% | 0.4%
Cc1[nH]c2ccccc2c1C(=O)CN1CC=C(c2ccccc2)CC1 | 16.4µM* | -10.0 | 18.4µM* | ? | ? | 0.7%
NC(N)=N/N=C/c1ccc(N(c2ccccc2)c2ccccc2)cc1 | 16.4µM* | -54.8* | ? | 18.4µM* | ? | -8.7%
CC(N)(COP(=O)(O)Oc1ccccc1)C(=O)O (configuration not stated) | -19.3% | . | . | -5.3% | . | .
Cc1cccc(C)c1OCC(=O)NNC(=O)CCCn1c(=O)oc2ccccc21 | 5.2% | 0.0 | -1.4% | 0.2% | 6.6% | ?
OC1(c2ccc(Cl)cc2)CCN(Cc2c[nH]c3ccccc23)CC1 | 13µM* | ? | -17.1% | 16.4µM* | 3.7% | .
Cc1nc(-c2ccc(-c3ccc(C(=O)N4CCc5cc6c(cc54)C4(CCN(C)CC4)CO6)cc3)c(C)c2)no1 | 7.5µM* | . | . | 5.96µM* | . | .
O=C(CCS(=O)(=O)c1ccccc1)Nc1nnc(-c2ccco2)o1 | ? | -2.0 | ? | ? | 12.4% | 6.8%
CCOC(=O)C1=C(N)OC2=C(C(=O)CCC2)C12C(=O)N(C)c1ccccc12 (configuration not stated) | 0.4% | 0.9 | 1.0% | -4.3% | 0.3% | 8.2%
COC(=O)C1=C(c2cccc(C#N)c2)C[C@@H]2CC[C@H]1N2C(=O)NC(C)C | 4.8% | -1.7 | 5.5% | -3.5% | 16.1% | -4.8%
O=C1CCCc2cc3c(cc21)CC1(C3)Cc2cc3c(cc2C1)C(=O)CCC3 | 3.66µM* | 0.0 | 3.26µM* | 4.61µM* | 5.8µM* | ?
CN(C)c1ccc(Nc2ccc([N+](=O)[O-])cn2)cc1 | 0.5% | -5.8 | 3.6% | ? | ? | ?
COC(=O)c1c(N)n(Cc2ccc(OC)cc2)c2nc3ccccc3nc12 | ? | -12.8 | 2.3% | 16.4µM* | ? | 10.3%
COc1ccc(/C=N\N=C(N)N)cc1 | ? | -9.8 | ? | 16.4µM* | ? | -16.8%
SMILES | TDP1 cell CPT | IL-1B inflam inh | MCF10A rereplic | TDP1 cell noCPT | SW480 rereplic | Chronic BCR inh
Cc1cc2cc(CNC(=O)Nc3ccc(Cl)c(Cl)c3)ccc2n1C | -19.0% | -3.5 | 7.8% | ? | -10.8% | 11.9%
CCN(CC)S(=O)(=O)c1ccc(C)c(NCC(=O)Nc2ccc(C#N)c(Cl)c2)c1 | 16.4µM* | -5.5 | ? | 14.6µM* | ? | 1.3%
COC(=O)C1=C(C)NC(COC(N)=O)=C(C(=O)OC(C)C)C1c1cccc(Cl)c1Cl (configuration not stated) | 29.9µM* | . | . | 33.5µM* | . | .
N#Cc1ccc(NC(=O)CN2C(=O)NC3(CCCCCCC3)C2=O)cc1Cl | 11.6µM* | 5.7 | 2.6% | 7.31µM* | -5.6% | ?
O=C1CN=C(c2ccccc2)c2cc(Cl)ccc2N1Cc1ccc(Cl)cc1 | ? | . | . | 14.6µM* | . | .
C[C@@]12CCC(Cl)C[C@H]1CCC1C2CC[C@]2(C)C(=O)CCC12 (some centres not stated) | 5.6% | . | . | 20.4% | . | .
Fc1ccccc1CN1Cc2ccccc2-n2nncc2C1 | ? | 33.1 | . | 23.1µM* | . | .
COc1cc([C@@H]2c3cc4c(c(O)c3C[C@H]3COC(=O)[C@@H]32)OCO4)cc(OC)c1OC | 0.159µM* | . | . | 0.126µM* | . | .
CC(=O)c1ccc2c(c1)C1C(Cl)C(Sc3ccccc3[N+](=O)[O-])CC1C(c1ccccc1)N2 (configuration not stated) | 11.6µM* | 0.5 | 0.8% | 14.6µM* | -3.5% | ?
CC(Cc1ccccc1)NCc1ccccc1Cl (configuration not stated) | ? | . | 4.7% | ? | -3.7% | .
NC(N)=Nc1ccc2[nH]c3c(c2c1)C[C@]1(O)[C@@H]2Cc4ccc(O)c5c4[C@]1(CCN2CC1CC1)[C@@H]3O5 | -23.6% | . | . | ? | . | .
CN(Cc1cccc(-c2ccncc2)c1)C(=O)Oc1ccccc1Cc1ccccc1 | ? | 0.0 | . | 16.4µM* | . | .
C=CCn1c(O)c(C(C)=NC2CCN(Cc3ccccc3)CC2)c(=O)[nH]c1=O | 1.1% | -20.6 | 1.1% | -6.2% | -19.8% | -7.0%
O=C1NCN(c2ccccc2)C12CCNCC2 | -14.1% | 0.0 | 3.6% | -4.8% | -10.5% | 0.7%

From PubChem
